This is part of a sample that, as a whole, favours compounds with a hit. Of some 83,000 tested, about 20% had one in any assay.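 Single-dose data. Exposure time 48 hours. Values below 10 considered active.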 Values without a mark were called inactive. The source made the active and inactive calls.

For the assay, the system named is HOP-92 NSCLC. Put plainly: NCI-60 one-dose screen, 48 h (100 = growth as untreated, 0 = no growth, -100 = all killed). The settings on record: 10 µM unless noted.
As to `O=C1c2cc3c(cc2-c2c1c1ccc(Cl)cc1c(=O)n2CCCN1CCOCC1)OCO3`, the growth was 80.4%. The result for `COc1ccc(-n2nc(C)c3c(Oc4ccc(NC(=O)Nc5c(Cl)cccc5Cl)cc4)ncnc32)cc1` reads 98%. In the case of `CCOc1cc2c(cc1OCC)C(c1cc(OC)c(O)cc1Cl)NCC2` (stereo not given) it was 114%; in that of `COC(=O)c1ccc(NC(=O)c2ccc(-c3cccc([N+](=O)[O-])c3)o2)cc1`, 94.6%; in that of `COc1ccc(-c2cc(-c3ccc(Nc4ccnc5cc(Cl)ccc45)cc3)nc(N3CCOCC3)n2)cc1`, 67.2%. In the case of `O=C(COc1cccc(/C=C2\CSc3ccccc3C2=O)c1)Nc1nccs1` it was -52% (active); in that of `N#C/C(=C\c1ccc(-c2ccc(Cl)c(Cl)c2)o1)c1nc(-c2ccco2)cs1`, 109%; in that of `CN(C)c1ccc(N=Nc2ccc(Br)cn2)c(O)c1`, 50.3%.

Take `C#CCOc1ccc2ncnc(Nc3cccc(CNC(=O)CCl)c3)c2c1`: the growth was 54% [8.25 µM]. Turning to `Cn1cc(-c2nonc2-c2c[nH]c3ccccc23)c2cccnc21`, the growth was 62.2%. Take `O=CNc1ccc2c(c1)Cc1cccc(NC=O)c1-2`: the growth was 97.7%. In the case of `Cn1c(O)c(N=NC(=O)c2cc(-c3ccccc3)on2)c2ccccc21` it was 105%; in that of `CC1=C/C(=C(\c2ccc(N(C)C)cc2)c2ccc([N+](C)(C)C)cc2)C=CC1=[N+](C)C`, 56.5%. In the case of `COc1cc2c(cc1-c1c(C)noc1C)ncc1nc(C3CCCC3)n([C@H](C)COC(F)F)c12` it was 20%; in that of `Clc1ccc2c(NCCNc3nc(N4CCCCC4)nc4ccccc34)ccnc2c1`, -16% (active); in that of `COc1ccc2[nH]cc(-c3noc(C(=O)c4cn(C)c5ccc(F)cc45)n3)c2c1`, 84.9%.

`O=c1cc(CSc2nnc(-c3ccc(F)cc3)o2)c2ccc3ccccc3c2o1`: the growth is 92.2%.

`O=C1Nc2ccc(Br)cc2C12Oc1ccccc1C1CC(c3ccc(F)cc3)=NN12` (stereo not given): the growth was 109%. Regarding `FC(F)(F)c1ccc(-c2cn3nc(-c4c[nH]c5ccc(Br)cc45)sc3n2)cc1`, the growth is 88%.

Turning to `COc1cc(/C=C/c2cc(/C=C/c3ccc(O)c(OC)c3)n(-c3c(Cl)cccc3Cl)c(=O)n2)ccc1O`, the growth is 78.7%. The result for `C=CCSSc1ncnc2c1ncn2C1OC(CO)C(O)C1O` (stereo not given) reads 28.2%; that for `O=Nc1c(O)c(Cl)cc2ccccc12`, 112%. As for `Cc1cc2nc3[nH]c4ccccc4c3nc2cc1C`, the growth was 67.2%. In the case of `COc1cc(-c2nn(C)nc2-c2cc3ccccc3s2)cc(OC)c1OC` it was 64.9%; in that of `CC(=O)OCCC/C(=C/c1cc2ccccc2c2ccccc12)[N+](=O)[O-]`, -76% (active).

For the origin of these results see PubChem BioAssay (NCI).
